# Sampled rows, rich in hits. Any-hit rate of the full collection: about 19%.
# SARS PLP yeast – blocks SARS-CoV papain-like protease in a yeast assay; S. cerevisiae expressing SARS-CoV PLpro, growth rescue; Potency, µM (top dose mostly 32.9 µM), inactives show at the highest dose activity, positive = growth rescue, hits mostly activators; actives 0.19% (n = 330,000); AID 485353; calls by dose curve; also: potency is read from the fitted curve at half-maximal effect; 0% is about no effect; nearly all actives have a fitted effect of over 55% in size
# Pf growth 48h – inhibits P. falciparum growth in the first generation, 48 h | P. falciparum luciferase growth in erythrocytes, 48 h | Potency, µM (highest dose often 28.7 µM), without a hit: top-dose activity change, negative = inhibition, hits mostly inhibitors | actives 5.9% (n = 310,000); also: potency is read from the fitted curve at half-maximal effect; % is scaled to controls: 0 for no effect and ±100 for the full control effect
#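 Luciferase-expressing parasites in RBCs, 2% Hct / 0.1% parasitemia final; RPMI 1640 + 0.5% Albumax; 37 C, 5% CO2, one generation; luminescence read-out, lower signal = inhibition.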
# Cycloheximide cs – affects cycloheximide protein synthesis inhibition readout, counter-screen; cell reporter, cycloheximide protein synthesis inhibition counterscreen; max response, %; actives 12% (n = 300,000); AID 2314; in the data active = max response mostly above about 13%, no sharp cut-off; inactive = mostly below about 14%; also: read at 38.3 µM for the half of the compounds with a filed dose; 0% is about no effect
# AMA1-RON2 inh – inhibitors of Plasmodium falciparum AMA1-RON2 interaction; AlphaScreen AMA1-biotinylated RON2 peptide binding; Potency, µM (doses to about 58.2 µM), without a hit: at the top dose activity change, negative = inhibition, hits mostly inhibitors; actives 0.2% (n = 360,000); AID 720542;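 also: potency is read from the fitted curve at half-maximal effect; 0% = vehicle wells and -100% = peptide control; nearly all actives have a fitted effect of over 45% in size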
#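 AMA1 (3D7) with his tag at 25 nM final met compounds first, then biotinylated RON2 peptide at 25 nM; detection used donor plus acceptor beads, 10 µg/mL apiece, read by AlphaScreen after 30 min at room temperature.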
# Pf growth 96h – P. falciparum growth inhibition at 96 hour, primary screen for plastid delayed-death inhibitors; P. falciparum luciferase reporter growth, 96 h; Potency, µM (series often up to 28.7 µM), for inactives: top-dose activity change, negative = inhibition, usual class: inhibitors; actives 6.9% (n = 320,000); AID 504834; also: potency is read from the fitted curve at half-maximal effect; % is scaled to controls: 0 for no effect and ±100 for the full control effect
#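 Erythrocytes infected with luciferase-expressing P. falciparum were dispensed at 2% hematocrit and 0.05% parasitemia (final), then incubated with compounds 96 hours at 37 C in 5% CO2. Luminescence after detection reagent addition reported growth.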
# Shiga inhibitor – Shiga toxin inhibition; inhibition, % at 38.7 µM; AID 2315; Vero cells, Shiga toxin protein synthesis inhibition reporter; actives 9.2% (n = 290,000); in the data active = inhibition mostly above about 28%, no sharp cut-off; inactive = mostly below about 43%; also: 0% is about no effect
# An asterisk follows results filed as active; u = inconclusive; x = not tested or not shown; + = active, no number; [ ] = dose if it differs, or a comment. Unless noted, calls follow the shape of the dose curve; as a rule, active = well fitted curve in the direction sought with a large enough effect; inconclusive = small, poorly fitted or top-dose-only effect, or another doubt; inactive = no such curve, though single readings can be large; an effect the other way counts as inactive or inconclusive.
SMILES,SARS PLP yeast,Pf growth 48h,Cycloheximide cs,AMA1-RON2 inh,Pf growth 96h,Shiga inhibitor
Cc1ccc(NC(=O)c2c(C)nn(-c3ccccc3)c2Cl)c(C)c1,-19%,17%,23*,1%,9%,60*
CCOC(=O)c1c(C)nc2c3ccccc3ccn12,-16%,257%,32*,-5%,21%,37*
COc1ccc(/C=C2\SC(N3CCCCC3)=NC2=O)cc1,-2%,u,22*,-5%,20%,21
COCCCN1C(=O)C(CC(=O)NC2CCCCC2)CC(C(=O)N(C(C)C)C(C)C)=C1C (stereo not given),x,x,x,74%,x,x
O=C(c1cccc2ccccc12)C1CCCN(C(=O)CCN2CCCO2)C1 (stereo not given),-1%,0%,9,1%,u,13
COc1ccc(CN(C(=O)c2ccc(-c3ccccc3)[nH]2)C(C(=O)NCC2CCCO2)c2ccc(C)o2)cc1 (stereo not given),-9%,8.3µM*,-3,u,6.6µM*,-7
COc1cccc2cc(C(=O)NCC3CCCO3)c(=O)oc12 (stereo not given),-2%,27%,30*,7%,x,33
CCOc1ccccc1CNC(=O)Cn1ccc2cc(S(=O)(=O)N3CCCC3)ccc21,1%,u,0,4%,13µM*,-7
CC[C@H](C)[C@H](N)C(=O)N[C@@H](CC(N)=O)C(=O)N1CCC[C@H]1C(=O)N[C@H](C(=O)N[C@@H](Cc1ccc(O)cc1)C(=O)N[C@@H](CCCN=C(N)N)C(=O)N[C@@H](CC(C)C)C(=O)N[C@@H](CCCN=C(N)N)C(=O)N[C@@H](Cc1ccc(O)cc1)C(N)=O)[C@@H](C)CC,x,x,-5,x,x,-4
COc1ccc(OC)c(C2CC(c3ccc(NS(C)(=O)=O)cc3)=NN2C(=O)c2ccccc2)c1 (stereo not given),1%,u,11,-11%,u,41
C=CCn1c(SC2CCOC2=O)nc2sc(C)c(C)c2c1=O (stereo not given),16%,12%,-3,-6%,13µM*,0
Cc1nn(-c2ccccc2)c(Cl)c1C(=O)N1CCN(c2ncnc3c2cnn3-c2ccccc2)CC1,1%,u,-6,-11%,u,-17
CCOc1cc(CNc2ccc3c(c2)CCC3)ccc1O,3%,12%,34*,-27%,19%,19
Cc1cc(Cl)ccc1OCC(=O)OCC(=O)Nc1cccnc1Cl,0%,-14%,x,-4%,9%,x
COc1ccc(OC)c(NC(=O)c2ccc(-c3cccs3)cc2)c1,-5%,18%,15,28µM*,12%,24
CCN(CC)c1ccc(/C=C2\C(=O)c3ccc(C(=O)O)cc3C2=O)cc1,-26%,-11%,130*,-12%[11.6 µM],-3%,+
Cc1c(C)c2ccc(OCC(=O)Nc3ccccn3)cc2oc1=O,7%,123%,34*,21%,149%,62*
O=C1C2CC=C(Cl)CC2C(=O)N1CCc1c[nH]c2ccccc12 (stereo not given),-7%,u,22*,-14%,u,47*
O=C(O)c1ccc(CSc2nc3ccc(N4C(=O)C5C6C=CC(C6)C5C4=O)cc3s2)cc1 (stereo not given),11%,-8%,5,-6%,-24%,-12
COc1ccc(/C=N\NC(=O)c2ccc(F)cc2)cc1COc1ccccc1C(N)=O,2%,-3%,4,5%,u,-15
C/C(=N/OC(=O)c1ccc(C)cc1)c1ccc(N2C(=O)C3CCCCC3C2=O)cc1 (stereo not given),9%,-6%,1,8%,19%,-14
CC(C)CNC(=O)c1c2c(nc3ccccc13)-c1ccccc1CC2,-3%,u,-3,-6%,100%,-13
CC(O)CNc1nc(N)[nH]c(=O)c1N=Nc1ccccc1 (stereo not given),x,x,x,5%,x,x
O=C(NCc1cccnc1)c1csc([C@@H]2O[C@H](CO)[C@H](O)[C@H](O)[C@H]2O)n1,x,x,x,-1%,x,x
O=C1NC(=O)C(=Cc2ccc(-c3ccc(Cl)cc3)o2)C(=O)N1,6%,21%,1,6%,37%,0
OCCN1CCN(c2nc(NCc3ccco3)c3ccccc3n2)CC1,-7%,u,2,-15%,9.3µM*,10
CC(=O)N(/N=C1\Sc2ccccc2C1=O)c1cccc(C)c1,-8%,u,58*,-13%,u,142*
Cc1[nH]nc2c1C(C(C)c1ccccc1)C(C#N)=C(N)O2 (stereo not given),-5%,-22%,-3,-14%,26%,-15
COc1ccc(N2C(=O)c3ccccc3NC(=O)C2C(=O)Nc2ccc3c(c2)OCCO3)cc1 (stereo not given),x,x,x,-7%,x,x
